# An excerpt weighted towards active compounds, which were near 8.9% of everything screened.
# D3 antag: qHTS of D3 Dopamine Receptor Antagonist: qHTS | D(3) dopamine receptor (Homo sapiens), P35462 | D3R cells, DiscoveRx beta-arrestin luminescence, antagonist mode; stronger effect = lower value | max response, negative = inhibition, % | 360,000 compounds, 2.5% hits | AID 652054, 2013; in the data active = max response below about -50%; inconclusive = no clear call, values can overlap the other calls; also: % is scaled to controls: 0 for no effect and ±100 for the full control effect
# Target sequence (P35462 whole entry, looked up): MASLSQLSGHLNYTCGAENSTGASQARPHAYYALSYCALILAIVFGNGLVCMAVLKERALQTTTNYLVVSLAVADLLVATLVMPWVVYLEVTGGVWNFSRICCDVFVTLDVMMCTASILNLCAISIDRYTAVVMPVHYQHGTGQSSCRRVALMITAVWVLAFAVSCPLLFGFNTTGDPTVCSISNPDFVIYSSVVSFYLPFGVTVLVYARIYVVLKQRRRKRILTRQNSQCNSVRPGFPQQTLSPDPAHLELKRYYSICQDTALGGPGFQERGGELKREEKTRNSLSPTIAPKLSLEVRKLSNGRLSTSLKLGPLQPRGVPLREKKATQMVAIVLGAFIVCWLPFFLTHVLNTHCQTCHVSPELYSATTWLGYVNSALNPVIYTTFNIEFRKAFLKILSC
#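 Cells expressing the human receptor were seeded at 1500 cells/well, incubated overnight at 37 degrees C in 5% CO2, then exposed to library compounds with dopamine controls for 90 minutes at 37 degrees C before luminescent detection.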
# KB-V1 cytotox: qHTS assay for MDR1-selective chemotherapeutics: Primary screen using the drug-selected MDR subline cells KB-V1 | AID 1347076, 2019 | KB-V1 MDR cells viability, CellTiter-Glo, 72 h | Potency, µM (series often up to 46.1 µM), most hits filed as cytotoxic | 400,000 compounds, 3.4% hits; also: potency is read from the fitted curve at half-maximal effect; % is scaled to controls: 0 for no effect and ±100 for the full control effect; nearly all actives have a fitted effect of over 60% in size
#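 Potencies derive from concentration-effect curves fitted to normalized luminescence (CellTiter-Glo) of KB-V1 cells treated for 72 h at 37 degrees C in phenol-red-free DMEM containing 10% FBS.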
# D3 ag: qHTS of D3 Dopamine Receptor Agonist: qHTS | D(3) dopamine receptor (Homo sapiens), P35462 | D3R DiscoveRx beta-arrestin cells, luminescence, 90 min | max activation, % | 410,000 compounds, 0.58% hits | AID 652048, 2013; in the data active = max activation above about 30%; also: 0% is about no effect
#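 Agonist mode: compounds and dopamine controls were applied to plated cells for 90 min at 37 degrees C after an overnight attachment at 1500 cells/well. Luminescent read-out followed 30 - 60 minutes at room temperature with DiscoveRx detection reagent.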
# SW480 rereplic: A quantitative high throughput screen for small molecules that induce DNA re-replication in SW480 colon adenocarcinoma cells. SW480 DNA re-replication, Hoechst DNA content imaging, 48 h. Potency, µM (highest dose often 46.1 µM), for the others: at the highest dose re-replication activation, hits mostly activators. 340,000 compounds, 1.8% hits; also: potency is read from the fitted curve at half-maximal effect; % of control where 0% means no effect; nearly all actives have a fitted effect of over 55% in size
#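 SW480 cells exposed to compounds for 48 hr at 37 C, 5% CO2, then Hoechst-stained 40 min. Nuclear DNA content imaged by fluorescence scanning (405 nm excitation, 500-530 nm emission); re-replication scored as increased high-intensity nuclei.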
# KB-3-1 tox: qHTS assay for MDR1-selective chemotherapeutics: Primary screen using the parental adenocarcinoma cell KB-3-1 | KB-3-1 viability, CellTiter-Glo ATP luminescence, 72 h | Potency, µM (doses to about 46.1 µM), hits mostly cytotoxic | 400,000 compounds, 1.4% hits | AID 1347075, 2019; also: potency is read from the fitted curve at half-maximal effect; % is scaled to controls: 0 for no effect and ±100 for the full control effect; nearly all actives have a fitted effect of over 60% in size
#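 Cytotoxicity measured as CellTiter-Glo luminescence after 72 h at 37 C. Compound titrations were pinned onto drug-naive KB-3-1 parental adenocarcinoma cells grown in DMEM with 10% FBS, and normalized data fitted to concentration-response curves.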
# MCF10A rerep: A quantitative high throughput screen for small molecules that induce DNA re-replication in MCF 10a normal breast cells. Potency, µM (top dose mostly 46.1 µM), for the others: at the highest dose activity, positive = re-replication, hits mostly activators. 350,000 compounds, 2.9% hits. MCF 10A DNA re-replication, Hoechst nuclear intensity, 48 h. AID 624296, 2012; also: potency is read from the fitted curve at half-maximal effect; % of control where 0% means no effect; nearly all actives have a fitted effect of over 50% in size
# Active calls of the source: *; i = inactive; u = inconclusive; x = no result shown; ! = not confirmed by another sample; [ ] = another dose, or the depositor's remark. Unless noted, calls follow the shape of the dose curve; as a rule, active = well fitted curve in the direction sought with a large enough effect; inconclusive = small, poorly fitted or top-dose-only effect, or another doubt; inactive = no such curve, though single readings can be large; an effect the other way counts as inactive or inconclusive.
SMILES,D3 antag,KB-V1 cytotox,D3 ag,SW480 rereplic,KB-3-1 tox,MCF10A rerep
COc1cccc(Nc2nc3cc(C)ccc3nc2NS(=O)(=O)c2ccc(Cl)cc2)c1,x,14.6µM*,43.3*,x,u,x
CC1CCC(C(C)C)C(OC(=O)Cn2c(-c3ccccc3)[n+](C)c3ccccc32)C1 (stereo not drawn),-18.6,i,-20.7,14.6µM*,14.6µM*,18.4µM*
CCCCNC(=O)c1cc2c(=O)n3cccc(C)c3nc2n(Cc2ccccc2)c1=N,-1.5,i,-11.5,-2.6%,i,16.7%
O=C(/C=C/c1cccs1)Nc1ccc(Br)cn1,-7.0,0.366µM*,-10.3,u,1.3µM*,u
CCOC(=O)N1CCN(c2ccc(C(=O)c3cccc(F)c3)cc2)CC1,-15.5,u,15.1,-3.8%,i,-7.2%
CCN(CC)CCNc1oc(-c2ccccc2)nc1S(=O)(=O)c1ccccc1,-76.3*,i,-8.8,-4.6%,i,12.8%
Nc1c(C(=O)c2ccccc2)sc2nsc(SCCN3CCCC3)c12,-16.3,u,-6.4,u,u,20.6µM*
Cc1ccc(NC(=O)C2CCCN(c3ncnc4c3nc3n4CCCCC3)C2)cc1Cl (stereo not drawn),-7.9,u,-7.5,u,u,8.4%
O=[N+]([O-])c1ccc(Nc2cccc(F)c2)nc1,-4.0,i,2.8,-2.1%,i,0.731µM*
Cc1ccc(NC(=O)Cn2c(=O)n(Cc3ccc4c(c3)OCO4)c(=O)c3ccccc32)c(C)c1,x,u,-2.1,x,i,x
CC1CCc2c(sc(NC(=O)c3cccs3)c2C(=O)O)C1 (stereo not drawn),-9.5,i,-9.7,-8.5%,10.3µM*,u
COc1ccc(NS(=O)(=O)c2cc(C(=O)N3CCN(C(C)=O)CC3)ccc2Cl)cc1,-5.5,i,-7.0,-18.9%,i,3.7%
CCc1c(C)c(C#N)c2nc3ccccc3n2c1NCCCN(C)C,69.4,i,-5.8,x,i,x
CN(C)c1ccc(NC(=O)c2ccc(Cn3cc([N+](=O)[O-])cn3)cc2)cc1,-2.0,i,-7.3,u,18.4µM*,u
O=C(Nc1ccc(F)cc1)Nc1nnc([C@@H]2C[C@H](O)[C@@H](CO)O2)s1,-3.6,i,62.0*,x,i,x
CC(C)COc1ccc(C(=O)Nc2scc(-c3ccc(Cl)cc3Cl)c2C(N)=O)cc1,1.0,3.66µM*,-2.9,5.0%,3.26µM*,u
OC1c2cc(Cl)cc(Cl)c2N=C2CCCN21 (stereo not drawn),-59.3*,i,-11.7,x,i,x
O=C(Nc1ccc(F)c(Cl)c1)Nc1c[nH]c(=O)[nH]c1=O,x,i,1.3,x,i,x
O=C(NCCn1cc(SCc2ccc(F)cc2)c2ccccc21)c1c(F)cccc1F,13.3,18.4µM*!,6.2,-2.5%,u,u
CCCCCCN1C[C@H](O)[C@@H](n2cc(C3CC3)nn2)C[C@@H]1c1ccc(OC)cc1,-8.5,u,-7.9,x,i,x
CS(=O)(=O)N1N=C(c2ccccc2)CC1c1ccc2nccnc2c1 (stereo not drawn),0.0,20.6µM*,-1.6,-1.3%,i,u
COc1ccc(N2CCN(C(=O)CN=C3NS(=O)(=O)C(c4ccc(C)cc4)=C3C)CC2)cc1,-79.1*,3.66µM*,-8.3,-5.1%,i,-2.1%
CCN(CC)c1ccc2c(C)c(CN3CCOCC3)c(=O)oc2c1,-75.2*,i,-6.1,20.6µM*,i,5.8µM*
CCc1nc2ccc(C(=O)Nc3cc(-c4ccccc4)ccc3OC)cn2c1N(CCN(C)C)CC1CC1,-69.0*,u,-18.9,x,u,x
O=C(NCCN1CCC(Cc2ccccc2)CC1)C1CCCN(S(=O)(=O)c2cnc[nH]2)C1 (stereo not drawn),-77.5*,i,-15.0,-1.4%,i,13.6%
SMILES,D3 antag,KB-V1 cytotox,D3 ag,SW480 rereplic,KB-3-1 tox,MCF10A rerep
COc1ccc(CNC(=O)c2cc3c(=O)n(Cc4ccc(OC)cc4)ccc3nc2C)cc1,x,i,7.4,x,2.59µM*,x
N#CCc1cc2ccc3cccc4ccc(c1)c2c34,19.1,7.31µM*,16.3,-4.4%,u,13.0%
O=C(C[n+]1cccc(Br)c1)c1ccc(F)cc1,x,i,x,x,i,x
COc1ccc2c(-c3ccccc3)cc(SCC(=O)NC(N)=O)nc2c1,-1.5,i,-0.8,-38.1%,i,5.8µM*
Cn1c(-c2ccc3c(c2)OCO3)cnc1NCc1cccc(Cl)c1,-13.0,u,-11.4,1.0%,i,u
CCc1cc(C(=O)NC2CCCN(Cc3ccccc3F)C2)n(C)n1 (stereo not drawn),12.2,u,2.0,2.06µM*,i,0.5%
COc1ccc(-c2cc(C(F)F)n3ncc(C(=O)N4CCc5ccccc54)c3n2)cc1,-1.2,u,-3.5,7.31µM*,i,4.61µM*
Cc1ccc2c(c1)cc1c(=O)n(CC(=O)N3CCCCC3)nc(C)n12,x,x,13.7,x,x,x
O=C(N/N=C/c1ccc([N+](=O)[O-])o1)c1cc(-c2ccc(-c3ccccc3)cc2)nc2ccccc12,u,i,-11.5,1.3µM*,u,0.92µM*
CCc1cc(C(=O)Nc2ccccc2N2CCOCC2)sc1C,-12.5,23.1µM*,-2.7,-4.9%,i,7.9%
Cc1cccc(CCNC(=O)c2nc(-c3ccc(Cl)cc3)n3c2CCCCC3)c1,x,i,-4.7,x,i,x
CC(C)(C)n1nnnc1C(c1cc2cc3c(cc2[nH]c1=O)OCCO3)N1CCSCC1 (stereo not drawn),-7.7,i,6.2,-2.6%,i,-12.4%
CCC(C)Nc1nc(Cl)nc(N(C#N)CN2C(=O)c3ccccc3S2(=O)=O)n1 (stereo not drawn),-70.9*,i,-2.5,u,i,u
C/C(=N\Nc1nc(Cl)c(Cl)cc1Cl)c1ccc(S(=O)(=O)NCc2ccco2)cc1,15.2,11.6µM*,7.5,u,u,u
Cc1cccc(S(=O)(=O)c2cn(Cc3ccccc3)c3cc(N4CCCCC4C)c(F)cc3c2=O)c1 (stereo not drawn),x,x,-1.9,x,x,x
CC(NC(=O)CCn1c(=O)c2cccn2c2ccc(F)cc21)c1ccccc1 (stereo not drawn),x,x,-32.4,x,x,x
NS(=O)(=O)c1ccc(NC(=O)/C=C/c2cccs2)cc1,-27.7,i,-16.1,23.1µM*,i,-1.7%
Cn1c(=O)c2c(nc(CN3CCN(c4ccccc4F)CC3)n2Cc2ccc(F)cc2)n(C)c1=O,x,i,0.7,x,i,x
O=c1[nH]c(SCc2ccc(Br)cc2)nc2c1CCCC2,x,i,20.0,x,i,x
COc1ccc(CN2CCCCCC2)c(C)c1C,-75.2*,i,-35.7,-3.0%,i,-4.9%
